Bioassay records as filed in PubChem.
Most compounds without a hit are left out; they make up all but 7% or so of the library.
KAT2A inh – qHTS Assay for Inhibitors of GCN5L2 | GCN5L2 HAT assay, ThioGlo1 CoA-SH fluorescence | Potency, µM (doses to about 58.9 µM), for inactives: at the top dose activity change, negative = inhibition, most hits filed as inhibitors | 0.21% of 390,000 active | AID 504327, 2011; also: potency is read from the fitted curve at half-maximal effect; % is scaled to controls: 0 for no effect and ±100 for the full control effect
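qHTS, 1536-well. 20nM enzyme, pH 7.5 HEPES/EDTA/Tween-20 buffer; 15 min compound preinc., RT. Start: 75uM H3(1-25), 70uM AcCoA, 50uM ThioGlo1. Read Ex340/Em540 at t=0 (autofluorescence flag) and t=20 min.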
PLK1 PBD block – qHTS for Inhibitors of PLK1-PDB (polo-like kinase 1 - polo-box domain): Primary Screen; Serine/threonine-protein kinase PLK1 (Homo sapiens), P53350; Plk1 PBD binding of FITC phosphopeptide, fluorescence polarization; Potency, µM, without a hit: max response, negative = inhibition, hits mostly inhibitors; 2.8% of 360,000 active; AID 720504, 2013; also: potency is read from the fitted curve at half-maximal effect; series mostly up to about 57 µM; % is scaled to controls: 0 for no effect and ±100 for the full control effect; nearly all actives have a fitted effect of over 65% in size
BAZ2B inh – qHTS Assay for Inhibitors of BAZ2B | 4.4% of 360,000 active | AlphaScreen BAZ2B-H3K14Ac peptide displacement | Potency, µM (series often up to 114 µM), inactives show at the top dose activity change, negative = inhibition, actives largely listed as inhibitors; also: potency is read from the fitted curve at half-maximal effect; % is scaled to controls: 0 for no effect and ±100 for the full control effect; nearly all actives have a fitted effect of over 60% in size
Target sequence (Q9UIF8 whole entry, looked up): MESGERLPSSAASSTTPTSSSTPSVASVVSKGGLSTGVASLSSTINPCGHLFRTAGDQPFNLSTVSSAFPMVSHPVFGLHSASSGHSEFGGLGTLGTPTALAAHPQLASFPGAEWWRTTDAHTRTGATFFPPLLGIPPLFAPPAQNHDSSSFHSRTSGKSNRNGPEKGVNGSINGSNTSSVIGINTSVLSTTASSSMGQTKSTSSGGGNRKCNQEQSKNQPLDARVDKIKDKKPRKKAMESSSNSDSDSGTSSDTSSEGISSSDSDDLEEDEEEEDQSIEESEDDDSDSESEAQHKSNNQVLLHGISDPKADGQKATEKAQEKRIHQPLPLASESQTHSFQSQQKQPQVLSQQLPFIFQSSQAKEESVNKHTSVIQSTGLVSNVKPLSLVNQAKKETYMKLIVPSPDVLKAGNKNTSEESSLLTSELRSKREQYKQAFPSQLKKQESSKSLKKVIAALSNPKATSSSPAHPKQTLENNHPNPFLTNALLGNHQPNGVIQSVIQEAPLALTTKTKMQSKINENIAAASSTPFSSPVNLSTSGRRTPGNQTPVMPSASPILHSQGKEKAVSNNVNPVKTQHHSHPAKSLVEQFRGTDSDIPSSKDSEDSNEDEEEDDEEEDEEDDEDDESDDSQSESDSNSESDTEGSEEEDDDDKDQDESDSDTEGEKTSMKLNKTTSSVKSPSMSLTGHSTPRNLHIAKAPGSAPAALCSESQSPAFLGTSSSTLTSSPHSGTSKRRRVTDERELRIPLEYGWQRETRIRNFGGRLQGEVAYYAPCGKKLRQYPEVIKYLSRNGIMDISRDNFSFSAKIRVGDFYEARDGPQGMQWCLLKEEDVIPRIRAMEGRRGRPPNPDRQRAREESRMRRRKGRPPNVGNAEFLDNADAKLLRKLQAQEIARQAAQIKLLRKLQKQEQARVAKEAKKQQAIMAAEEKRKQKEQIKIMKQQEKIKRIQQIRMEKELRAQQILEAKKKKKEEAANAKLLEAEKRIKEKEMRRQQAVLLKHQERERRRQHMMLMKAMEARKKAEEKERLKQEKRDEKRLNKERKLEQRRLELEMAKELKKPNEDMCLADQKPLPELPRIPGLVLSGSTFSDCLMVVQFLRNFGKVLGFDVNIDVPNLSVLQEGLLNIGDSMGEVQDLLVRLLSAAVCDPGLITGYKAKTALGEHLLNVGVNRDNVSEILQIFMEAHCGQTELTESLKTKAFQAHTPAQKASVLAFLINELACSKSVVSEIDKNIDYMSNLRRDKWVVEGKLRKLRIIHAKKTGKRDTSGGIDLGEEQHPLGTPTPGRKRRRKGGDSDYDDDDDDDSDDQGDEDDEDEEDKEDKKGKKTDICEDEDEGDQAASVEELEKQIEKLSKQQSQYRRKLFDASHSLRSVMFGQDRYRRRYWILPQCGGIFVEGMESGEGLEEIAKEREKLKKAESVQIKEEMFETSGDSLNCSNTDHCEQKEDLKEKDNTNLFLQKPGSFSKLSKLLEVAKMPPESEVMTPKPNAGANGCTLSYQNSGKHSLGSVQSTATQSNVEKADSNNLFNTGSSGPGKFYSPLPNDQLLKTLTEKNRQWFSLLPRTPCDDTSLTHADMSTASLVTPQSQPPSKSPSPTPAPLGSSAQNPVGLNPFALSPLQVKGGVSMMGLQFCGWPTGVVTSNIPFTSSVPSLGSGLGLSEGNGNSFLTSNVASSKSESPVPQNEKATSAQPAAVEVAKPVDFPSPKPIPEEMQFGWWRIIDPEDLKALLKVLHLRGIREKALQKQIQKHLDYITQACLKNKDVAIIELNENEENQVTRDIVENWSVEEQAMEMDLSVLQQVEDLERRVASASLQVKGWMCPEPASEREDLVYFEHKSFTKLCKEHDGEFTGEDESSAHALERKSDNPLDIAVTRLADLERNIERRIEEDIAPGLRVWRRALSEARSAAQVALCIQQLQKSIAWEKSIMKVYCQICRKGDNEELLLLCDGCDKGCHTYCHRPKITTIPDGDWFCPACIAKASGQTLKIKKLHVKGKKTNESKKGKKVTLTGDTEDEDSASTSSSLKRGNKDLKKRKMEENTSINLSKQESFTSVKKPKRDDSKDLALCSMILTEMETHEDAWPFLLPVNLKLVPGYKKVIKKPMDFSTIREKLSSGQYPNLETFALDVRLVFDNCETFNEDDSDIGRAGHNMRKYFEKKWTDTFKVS
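AlphaScreen displacement: compounds (up to 110uM) incubated 30 min at room temperature with a preformed 50 nM BAZ2B/50 nM biotinylated H3K14Ac peptide complex in PBS pH 7.4 with Tween-20. Donor and acceptor beads at 10 ug/mL final added, 20 min light-protected before reading.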
HP1b binding inh – HTS for Inhibitors of HP1-beta Chromodomain Interactions with Methylated Histone Tails | Chromobox protein homolog 1 (Homo sapiens), P83916 | AlphaScreen HP1-beta / biotin-H3K9me3 peptide binding | Potency, µM (series often up to 114 µM), inactives show at the highest dose activity change, negative = inhibition, actives largely listed as inhibitors | 0.56% of 390,000 active | AID 540317, 2011; also: potency is read from the fitted curve at half-maximal effect; nearly all actives have a fitted effect of over 70% in size
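Compound inhibition of the preformed complex between 50 nM HP1-beta and 50 nM biotinylated H3K9me3 peptide was read by AlphaScreen. Buffer was PBS pH 7.4 with 0.01% Tween-20. Incubations ran 30 min at room temperature, with 10 ug/mL donor/acceptor beads.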
PI5P4Ka inh – qHTS for Inhibitors of phosphatidylinositol 5-phosphate 4-kinase (PI5P4K); max response, %; Phosphatidylinositol 5-phosphate 4-kinase type-2 alpha (Homo sapiens), P48426; PI5P4Kalpha enzyme, ADP-Glo luminescence, 60 min; stronger effect = lower value; AID 652105, 2013; 1.2% of 330,000 active; active = max response of -50% or lower; inconclusive = between -30% and -50%; inactive = -30% or higher; also: value at the top dose of about 77 µM; % is scaled to controls: 0 for no effect and ±100 for the full control effect
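Reactions run in 0.038 M HEPES pH 7.4, 0.28 mM EGTA, 0.1% CHAPS and 5% DMSO, with PI5P4Kalpha, substrate, compound and 5 microM ATP final, one hour at room temperature. Readout is ADP-Glo luminescence.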
JMJD2A Tudor inh – qHTS Assay for Inhibitors of JMJD2A-Tudor Domain | Lysine-specific demethylase 4A (Homo sapiens), O75164 | AlphaScreen JMJD2A-Tudor / H3K4me3 peptide binding | Potency, µM (highest dose often 114 µM), for inactives: top-dose activity change, negative = inhibition, most hits filed as inhibitors | 4.4% of 390,000 active; also: potency is read from the fitted curve at half-maximal effect; % is scaled to controls: 0 for no effect and ±100 for the full control effect; nearly all actives have a fitted effect of over 50% in size
* marks the source's active call; other numbers are inactive results; ? = inconclusive; / = no result given; [ ] = remark or other dose. Unless noted, calls follow the shape of the dose curve; as a rule, active = well fitted curve in the direction sought with a large enough effect; inconclusive = small, poorly fitted or top-dose-only effect, or another doubt; inactive = no such curve, though single readings can be large; an effect the other way counts as inactive or inconclusive.

SMILES	KAT2A inh	PLK1 PBD block	BAZ2B inh	HP1b binding inh	PI5P4Ka inh	JMJD2A Tudor inh
CCCN1C(=O)/C(=C/c2ccc(C)s2)SC1=Nc1ccc(OC)cc1	23%	2%	?	-18%	15	?
CC1CCCC(C)N1S(=O)(=O)c1ccc(Cl)cc1 (stereo not drawn)	0%	-7%	9%	94%	2	6%
CCOc1ccc(N2C(=O)CSC2=S)cc1	0%	-9%	-24%	48%	0	-6%
CCc1nnc(NS(=O)(=O)c2ccc(NS(=O)(=O)c3ccc(NC(C)=O)cc3)cc2)s1	2%	/	-2%	/	/	/
CCOC(=O)CNc1ncnc2c1nnn2C	-12%	/	2%	15%	/	9%
O=C(NNS(=O)(=O)c1ccc(F)cc1)c1cccc(O)c1	3%	-5%	8%	12%	2	25µM*
Cc1cccc(-c2nc(CN3CCCC(C(=O)NCCc4ccc(Cl)cc4)C3)c(C)o2)c1 (stereo not drawn)	-7%	/	56µM*	14%	/	?
Cc1ccc(S(=O)(=O)Nc2ccc(N3CCCCC3)cc2)cc1	-11%	-10%	35µM*	?	1	?
CCOC(=O)C1C(c2ccc3c(c2)OCO3)NC(=O)NC1(O)C(F)(F)F (stereo not drawn)	-3%	3µM*	12%	-4%	-53*	18µM*
Cn1c(N)c(C(=O)CSc2ccc3c(c2)OCCO3)c(=O)n(C)c1=O	26%	-8%	-1%	31%	-4	0%
CC(C)c1ccc(C(=O)N2CCCC(c3cc(C(=O)Nc4ccccc4Cl)no3)C2)cc1 (stereo not drawn)	/	4%	/	/	7	/
CCCNC(=O)CC(NS(=O)(=O)c1ccc(Cl)cc1)c1ccco1 (stereo not drawn)	-3%	-4%	-5%	9%	-2	-5%
CN(C(=S)Nc1ccc(SC(F)F)cc1)c1ccc(O)cc1	-7%	?	?	71µM*	1	?
COc1ccc(CNC(=O)c2ccc3c(c2)CCN3S(=O)(=O)c2ccc(C)cc2)cc1	-6%	/	-18%	35%	/	-7%
C=C1C(=O)OC2C1CCC(C)=C1C(=O)C3OC3(C)C12 (stereo not drawn)	/	19µM*	/	83%	1	-18%
Nc1cccc(-c2cnc3ccccc3n2)c1	-15%	-3%	-16%	22%	-12	-13%
COc1ccccc1C(=O)NC(CCSC)C(=O)OCC(=O)NC(=O)NCc1ccco1 (stereo not drawn)	-12%	-13%	50µM*	-12%	-16	?
O=[N+]([O-])c1ccc(/C=N/n2c(C3CCCCC3)n[nH]c2=S)cc1	-2%	?	-30%	-1%	5	89µM*
Cc1c(P(=S)(c2ccccc2)c2ccccc2)c2ccccc2n1C(=O)Cc1ccccc1	/	/	/	/	/	-7%
Cc1ccc(NC(=O)CNCC2CCCCC2)cc1S(=O)(=O)N(C)C	?	2%	?	-18%	-4	22µM*
CCN1/C(=N\N)c2cccc3cccc1c23	-2%	-9%	7.9µM*	?	1	7.9µM*
CN1Cc2sc(NC(=S)NC(=O)c3ccccc3)c(C#N)c2CC1(C)C	-4%	13µM*	45µM*	?	?	35µM*
CCC(=O)N1c2ccccc2CC1C(=O)NCc1ccccc1C (stereo not drawn)	-1%	/	-4%	40%	/	-16%
O=C(O)c1ccc2c(c1)C(=O)N([C@H](Cc1ccc(Cl)cc1)C(=O)O)C2=O	1%	/	-9%	/	/	-15%
CCCCNC(=S)NCc1ccc2c(c1)cc(C)n2C	0%	-2%	45µM*	-7%	1	?
SMILES	KAT2A inh	PLK1 PBD block	BAZ2B inh	HP1b binding inh	PI5P4Ka inh	JMJD2A Tudor inh
CCc1ccc2c(COC(=O)C3CSC4(C)CCC(=O)N34)cc(=O)oc2c1 (stereo not drawn)	-5%	-12%	-7%	31%	-4	-9%
CCc1noc(C)c1C(=O)N1CCCSC1=Nc1ccccc1Cl	-29%	-9%	6%	23%	5	-3%
COc1ccc2nc(/C=N/NC(=O)CCCCCNC(=O)OC(C)(C)C)ccc2c1	-5%	2%	-11%	8%	6	-6%
COc1ccc(OCCCn2ccnc2)cc1	0%	-11%	22µM*	16µM*	-2	0.89µM*
COc1ccc(Cl)cc1-c1cc(C(=O)NCc2ccccc2)[nH]n1	/	-8%	/	/	-9	/
COc1cc(NC(=O)c2nc3cc(C)c(C)cc3n(C)c2=O)cc(OC)c1OC	-2%	/	3%	44%	/	4%
Cc1cccc(NNC(=O)C(=O)NNc2cccc(C)c2)c1	0%	3%	-12%	31%	-6	1%
CC1CN(C(=O)CSc2cn(CC(=O)N3CCOCC3)c3ccccc23)CC(C)O1 (stereo not drawn)	-6%	-15%	1%	33%	6	-12%
CN(CC(=O)Nc1ccc(F)cc1)C(=O)Cn1cnc2ccc(Cl)cc2c1=O	-6%	-4%	7%	22%	0	-17%
O=c1c2ccccc2cnn1Cc1n[nH]c(=S)n1-c1ccccc1	-3%	-5%	6%	28%	6	25µM*
CCOC(=O)C1=C(C)N(CCCC(=O)O)C(=O)NC1c1ccccc1Cl (stereo not drawn)	/	-10%	/	18%	-89*	-12%
COc1ccc(/C(O)=C2/C(=O)C(=O)N(CC3CCCO3)C2c2cccc(O)c2)cc1 (stereo not drawn)	-19%	-9%	-26%	-4%	0	50µM*
COc1ccc(/C=C2\SC(=O)N(CCCC(=O)Nc3ccc(C(=O)O)cc3)C2=O)cc1	/	-15%	/	/	-9	/
Cc1cc(NC(=O)COc2ccc3oc4ccccc4c3c2)no1	-2%	30µM*	20%	-12%	-12	5%[11.4 µM]
CCOC(=O)C(Cc1ccccc1)NC(=O)CCc1c(C)nc2nc(C)nn2c1C (stereo not drawn)	-4%	27µM*	-1%	?	-10	7%
COCCCn1c(C)nnc1SCC(=O)Nc1cccc(C)c1	0%	-3%	14%	33%	-1	-10%
